PubChem BioAssay AID1851 (National Center for Advancing Translational Sciences (NCATS), 2009)
About 5,100 (32%) of roughly 16,000 compounds were called active. Inconclusive results (about 25%) are left out. Some of the results follow. A number with no mark means an inactive call. Calls follow the shape of the dose curve; as a rule, active = well fitted curve in the direction sought with a large enough effect; inconclusive = small, poorly fitted or top-dose-only effect, or effect the other way; inactive = no such curve, though single readings can be large or run the other way.

Target: Cytochrome P450 3A4 (Homo sapiens) (UniProt P08684)
Assay: Cytochrome panel assay with activity outcomes
Details: recombinant CYP, pro-luciferin dealkylation, luminescence, p450-cyp3a4; series mostly up to 57.1 µM
% is scaled to controls: 0 for no effect and ±100 for the full control effect.

Chain of Cytochrome P450 3A4 (Homo sapiens) (P08684 whole entry, looked up): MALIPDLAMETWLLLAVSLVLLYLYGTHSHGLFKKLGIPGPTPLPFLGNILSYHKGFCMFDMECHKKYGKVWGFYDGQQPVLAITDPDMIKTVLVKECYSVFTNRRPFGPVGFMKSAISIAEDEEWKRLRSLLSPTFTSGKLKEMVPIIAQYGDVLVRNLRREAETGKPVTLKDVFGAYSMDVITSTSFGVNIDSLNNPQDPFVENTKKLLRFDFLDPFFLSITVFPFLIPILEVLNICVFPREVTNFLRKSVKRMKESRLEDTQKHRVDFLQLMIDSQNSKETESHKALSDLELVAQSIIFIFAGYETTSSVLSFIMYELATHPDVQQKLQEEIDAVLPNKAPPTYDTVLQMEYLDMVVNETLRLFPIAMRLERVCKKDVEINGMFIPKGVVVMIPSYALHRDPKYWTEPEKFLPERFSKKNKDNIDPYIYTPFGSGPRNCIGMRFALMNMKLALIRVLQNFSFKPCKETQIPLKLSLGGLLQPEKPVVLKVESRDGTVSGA

| Compound | AC50 | activity, negative = inhibition |
| --- | --- | --- |
| CC(C)(C)c1ccc(C(=O)NCCC(=O)NCc2ccco2)cc1 | 14.1 µM (active) | – |
| CC(C)(C)c1c2c(c(C(C)(C)C)c3c1OCN(Cc1ccccc1)C3)OCN(Cc1ccccc1)C2 | – | 5.7% [at 11.4 µM] |
| CCOc1ccc(Cc2nc(C)c(CC(=O)N3CCOCC3)c(=O)[nH]2)cc1 | – | 1.75% [at 11.4 µM] |
| COc1ccc(C2C(C#N)=C(N)N(Nc3ccccc3)C3=C2C(=O)CC(C)(C)C3)cc1C (configuration not stated) | 2 µM (active) | – |
| CC(C)=NO[C@@H](C)c1cn([C@@H]2COC[C@@H]2O)nn1 | – | -6.38% [at 11.4 µM] |
| Cc1ccc(CS(=O)(=O)CCC(=O)N2CCOCC2)cc1 | inactive | – |
| NOCC(=O)O | inactive | – |
| CCCCNC(=O)NS(=O)(=O)c1cnccc1Sc1ccc(Cl)cc1 | – | -25.5% [at 2.29 µM] |
| CC1(C)Cc2c(sc3nc(-c4ccccc4)n(N)c(=O)c23)CO1 | inactive | – |
| CCC1(C)Cc2c(sc3nnn(CC(=O)Nc4cccc5ccccc45)c(=O)c23)CO1 (configuration not stated) | 10 µM (active) | – |
| O=C(N/N=C/C=C/c1ccccc1)c1cc2c(ccc3ccccc32)o1 | inactive | – |
| CC(C)C12CC[C@@]3(CC[C@H]4[C@@](C)(CCC[C@]4(C)C(=O)O)[C@@H]3C1)[C@@H](CN)C2 | – | -9.26% [at 11.4 µM] |
| COc1ccc(-c2coc3cc4oc(=O)cc(C)c4cc23)cc1F | inactive | – |
| Cc1ccccc1-c1nc(-n2ccnc2)c2ccccc2n1 | 0.398 µM (active) | – |
| COc1ccc(-n2c(=O)cnc3cnc(OC)nc32)cc1 | inactive | – |
| NC1CCN(c2cccc(Cl)n2)CC1 | inactive | – |
| COc1ccccc1-c1nc(NCCNC(C)=O)c2ccccc2n1 | inactive | – |
| C=CCSc1nnc(-c2cc3c(-c4ccccc4)nn(C)c3s2)n1C | 1.58 µM (active) | – |
| CC(C)CC(=O)Nc1ccc2c(c1)oc1ccccc12 | inactive | – |
| CCC(C)C(NS(=O)(=O)c1ccc(C)cc1)C(=O)Oc1ccc2c3c(c(=O)oc2c1)CCC3 (configuration not stated) | 7.94 µM (active) | – |
| CC(=O)Nc1ccc(NC(=O)CC2Nc3cccc4cccc(c34)NC2=O)cc1 (configuration not stated) | 10 µM (active) | – |
| Cn1cccc1C(=O)N1CCC2(CC1)CN(Cc1ccc(C#N)cc1)C2 | inactive | – |
| CCC(=O)N1CCc2cc(S(=O)(=O)NC(C(=O)NCc3ccc(F)cc3)C(C)C)ccc21 (configuration not stated) | 7.08 µM (active) | – |
| Cc1cccc(-c2noc(-c3cc4ccccc4oc3=O)n2)c1 | 8.91 µM (active) | – |
| NNC(=O)CCc1ccc2ccc3ccccc3c2c1 | 0.398 µM (active) | – |

| Compound | AC50 | activity, negative = inhibition |
| --- | --- | --- |
| NNC(=O)CCSc1ccccc1 | 3.98 µM (active) | – |
| Cc1ccc(/C=C/C(=O)c2nc3ccccc3[nH]2)cc1 | – | -18.1% [at 2.29 µM] |
| COc1ccccc1NC(=O)c1nc[nH]c1C(=O)Nc1ccccc1OC | inactive | – |
| Cc1nc([N+](=O)[O-])c(N2CCN(C)CC2)n1Cc1ccccc1 | inactive | – |
| Cn1c(=O)c2[nH]c(C3CCCC3)nc2n(C)c1=O | inactive | – |
| O=C(NNC(=S)Nc1ccccc1)C1CC1 | inactive | – |
| CC(Sc1nc(-c2ccccc2)cc(C(F)(F)F)n1)C(=O)N1CCCCC1 (configuration not stated) | 7.08 µM (active) | – |
| O=C(O)C[C@@H](C(=O)O)c1ccccc1[N+](=O)[O-] | – | 0.874% [at 11.4 µM] |
| c1ccc2c(c1)oc1c(NCCCn3ccnc3)ncnc12 | 0.631 µM (active) | – |
| CCOC(=O)c1c(-c2ccccc2)csc1NC(=O)c1cccc(N2C(=O)CCC2=O)c1 | inactive | – |
| N#Cc1cccc(NC(=O)N2CCCC3(CCN(C(=O)c4cc(C(F)(F)F)cc(C(F)(F)F)c4)CC3)C2)c1 | 10 µM (active) | – |
| O=C1[C@H]2[C@H]3[C@H](O)[C@H](O)C/C(=N/OCc4ccccc4)[C@@H]3CC[C@@H]2C(=O)N1Cc1ccc2c(c1)OCO2 | 2 µM (active) | – |
| CC(C(=O)NC1CCCC1)N(C(=O)c1ccc(-c2ccccc2)[nH]1)c1ccccc1F (configuration not stated) | 3.98 µM (active) | – |
| N#Cc1ccccc1/C=N/Nc1nc(-c2ccccc2)c2cc(Cl)ccc2n1 | 6.31 µM (active) | – |
| CCCCOc1cc(C(=O)NCCN(CC)CC)c2ccccc2n1 | inactive | – |
| Cc1ccccc1CS(=O)(=O)CCC(=O)NCCCN1CCN(c2ccccc2F)CC1 | 11.2 µM (active) | – |
| COc1ccc(NC(=O)c2ccc(C)cc2Cl)c([N+](=O)[O-])c1 | 20 µM (active) | – |
| CCCCN1C(=O)CN(CCc2ccccc2)C(=O)C1c1ccc(OC)cc1 (configuration not stated) | 7.94 µM (active) | – |
| O=C(O)[C@@H]1CCCNC1 | inactive | – |
| COc1cc(CN2CCCCC2)cc2cc(C(=O)O)c(=O)oc12 | – | -36.8% [at 11.4 µM] |
| CC(C/C=N/NC(=O)COc1cc(Cl)ccc1Cl)c1ccccc1 (configuration not stated) | 14.1 µM (active) | – |
| COc1cccc(-c2nc(NCc3ccccc3)c3ccccc3n2)c1 | 12.6 µM (active) | – |
| COc1ncc2nc(-c3ccccc3)c(=O)n(-c3ccccc3)c2n1 | inactive | – |
| O=C(Cc1ccccc1)NC(NC(=S)Nc1cc(Cl)ccc1Cl)C(Cl)(Cl)Cl (configuration not stated) | 4.47 µM (active) | – |
| COC(=O)/C=C\c1cc(O)ccc1O | inactive | – |

| Compound | AC50 | activity, negative = inhibition |
| --- | --- | --- |
| CCC(=O)n1nc(-c2ccc(OC)cc2)nc1N | inactive | – |
| CC1CCCC(n2c(=S)[nH]c3ccccc3c2=O)C1C (configuration not stated) | 7.94 µM (active) | – |
| O=C(Nc1ccc(Br)cc1)C1CCC(=O)N1Cc1ccccc1Cl (configuration not stated) | – | -3.06% [at 11.4 µM] |
| Cc1cc(N2C(=O)C(O)=C(C(=O)c3cccs3)C2c2cccc(O)c2)no1 (configuration not stated) | inactive | – |
| Oc1ccc(Cl)cc1C=Nc1cnc2ccccc2c1 | – | -12.5% [at 11.4 µM] |
| O=C1C[C@@H](O)[C@@H](O)[C@@H]2[C@H]3C(=O)N(c4ccc(F)cc4F)C(=O)[C@@H]3CC[C@H]12 | – | -11% [at 11.4 µM] |
| Cc1ccc(OCC(=O)NNC(=O)CCC(=O)NCc2ccccc2)cc1 | inactive | – |
| C[C@@H]1c2cccc(O)c2C(O)=C2C(=O)[C@@]3(O)C(O)=C(C(N)=O)C(=O)[C@@H](N(C)C)[C@@H]3[C@@H](O)[C@@H]21 | inactive | – |
| COc1c(N2CCN(C(=S)Nc3ccc(F)cc3)C(C)C2)c(F)cc2c(=O)c(C(=O)O)cn(C3CC3)c12 (configuration not stated) | inactive | – |
| COc1ccc(-n2c(=O)cnc3cnc(Oc4cccc(Cl)c4)nc32)cc1 | 10 µM (active) | – |
| O=c1[nH]cc(CS(=O)(=O)Cc2c[nH]c(=O)[nH]c2=O)c(=O)[nH]1 | – | -10.9% [at 11.4 µM] |
| COn1c(SCc2ccc(C)cc2C)nc2ccccc2c1=O | 12.6 µM (active) | – |
| N#Cc1c(-c2ccccc2)nc(-c2ccccc2)[nH]c1=O | inactive | – |
| C[N+]1(C)CCC(OC(=O)C(c2ccccc2)c2ccccc2)CC1 | inactive | – |
| CSc1nc(C)c2c(n1)N(c1ccc(C(C)C)cc1)CC2 | inactive | – |
| CCc1cccc(C)c1NC(=O)CSc1nc2ccc(N3C(=O)c4ccccc4C3=O)cc2s1 | 4.47 µM (active) | – |
| CS(=O)(=O)N1CCC[C@@]2(CCN(c3ncccn3)C2)C1 | inactive | – |
| Cc1cc(N2CCOCC2)nc(SCc2ccc(Cl)cc2Cl)n1 | 2.24 µM (active) | – |
| Cn1cc(C2=C(c3ccc(Cl)cc3Cl)C(=O)NC2=O)c2ccccc21 | 2.51 µM (active) | – |
| COC(=O)/C=C/CSC1=N/C(=C/c2ccc(-n3cncn3)cc2)C(=O)N1 | 2 µM (active) | – |
| Oc1[nH]c2ccccc2c1N=Nc1ccc(C(F)(F)F)cn1 | inactive | – |
| COc1ccc(C(=O)NC(C)c2cc(OC)c(OC)cc2Br)cc1 (configuration not stated) | 0.501 µM (active) | – |
| Cc1cn(CC[C@H](N)C(=O)O)c(=O)[nH]c1=O | – | -9% [at 11.4 µM] |
| CN(Cc1ccccc1)S(=O)(=O)c1ccc(OCC(=O)N2CCOCC2)cc1 | inactive | – |
| CN=C1N[C@H](c2ccccc2)N(c2ccccc2)S1 | 31.6 µM (active) | – |

| Compound | AC50 | activity, negative = inhibition |
| --- | --- | --- |
| COc1ccc(CNc2ncnc3ccc(-c4cccc(NS(C)(=O)=O)c4)cc23)c(OC)c1 | 2 µM (active) | – |
| C/C(=N\NC(=O)CSCc1ccc(Cl)cc1)c1ccc2c(c1)OCCO2 | 14.1 µM (active) | – |
| COc1cc(C(=O)OC(C)C(=O)Nc2ccc3c(c2)OCO3)ccc1OCc1c(C)noc1C (configuration not stated) | 0.631 µM (active) | – |
| O=C(Nc1ccc2c(c1)OCCO2)c1cc2sccc2n1Cc1ccccc1 | 6.31 µM (active) | – |
| CCCCCCN(CCCCCC)C(=O)Cc1c(-c2ccc(F)cc2)[nH]c2ccccc12 | 2.51 µM (active) | – |
| COCCNc1nc(-c2cccc(NS(C)(=O)=O)c2)nc2ccccc12 | 12.6 µM (active) | – |
| COc1ccc(C2C(C(=O)N3CCOCC3)c3ccccc3C(=O)N2c2ccc(OC)cc2)cc1 (configuration not stated) | 8.91 µM (active) | – |
| COC(=O)N1CCC2(CC1)CN(C(=O)Nc1cccc(C#N)c1)C2 | inactive | – |
| CC(C)(C)OC(=O)COc1cc(OCC(=O)OC(C)(C)C)c2c(=O)cc(-c3ccccc3)oc2c1 | inactive | – |
| COc1cccc(NC(=O)CSc2nnc(CN3CCOCC3)n2C)c1 | inactive | – |
| O=C(Oc1ccccc1)N1CCC[C@@]2(CCN(c3ccccn3)C2)C1 | 10 µM (active) | – |
| N#Cc1cccc(-c2nc(NCc3cccs3)c3ccccc3n2)c1 | 3.98 µM (active) | – |
| CSc1nc(Oc2ccc(F)cc2)c2ccccc2n1 | inactive | – |
| Cc1noc(C)c1-c1nc(Nc2ccc(F)cc2)c2ccccc2n1 | inactive | – |
| CCOC(=O)COc1cc(OCC(=O)OCC)c2c(=O)cc(-c3ccccc3)oc2c1 | 20 µM (active) | – |
| COC(=O)C1=C(C)NC(C)=C(C(=O)OCCSc2ccccc2)[C@@H]1C | 10 µM (active) | – |
| CCOc1c(OC(C)=O)ccc(/C=C/c2ccc3cccc(OC(C)=O)c3n2)c1[N+](=O)[O-] | 10 µM (active) | – |
| N#CCCn1c(=O)c(CCc2ccccc2)nc2cnc(Oc3ccccc3)nc21 | 2.51 µM (active) | – |
| Cc1ccc(OCC(=O)NNC(=O)CCC(=O)Nc2ccc(C)cc2C)cc1 | inactive | – |
| CN(C)c1nccc(N(Cc2ccccc2)Cc2ccccc2)c1C#N | 12.6 µM (active) | – |
| O=C(Nc1ccc(Cl)c(C(F)(F)F)c1)C1CCCN(S(=O)(=O)c2cnc[nH]2)C1 (configuration not stated) | 0.126 µM (active) | – |
| CCOC(=O)C1CN(S(=O)(=O)c2cccc(C(F)(F)F)c2)c2cc(CC(=O)OC)ccc2O1 (configuration not stated) | 5.01 µM (active) | – |
